Most compounds without a hit are left out; they make up all but 3.8% or so of the library.
Yp Topo-I inh: inhibitors of Yersinia pestis topoisomerase I; AID 504884; activity, % at 10 µM; Y. pestis Topo-I cleavage product accumulation, plate reader; 0.064% of 360,000 active; in the data active = activity above about 50%, passing the limit was not always enough
PrPC surface inh: reduces human prion protein on the cell surface | P04156 | AID 720596 | inhibition, % at 13.8 µM | 0.43% of 370,000 active | cell surface PrPC, TR-FRET read-out; in the data active = inhibition above about 24%; also: 0% = median of the test wells and 100% = reference compound wells
GDH-TPI inh: inhibits GDH-TPI coupling enzymes, artifact for Mtb FBA screen | GDH-TPI coupled enzyme counterscreen, NADH absorbance | 1.2% of 360,000 active | AID 588335 | inhibition, % at 4.8 µM; in the data active = inhibition above about 30%;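 also: 0% = DMSO wells and 100% = wells lacking the enzyme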
Mtb hypoxia rep: reduces hypoxia-regulated biosensor signal in M. tuberculosis; AID 1159583; 0.1% of 300,000 active; fluorescence inhibition, % (test concentration not listed); M. tuberculosis hypoxia-regulated fluorescent reporter, fluorescence; in the data active = fluorescence inhibition mostly above about 23%, no sharp cut-off; inactive = mostly below about 17%
Mtb FBA inh: inhibits M. tuberculosis FBA enzyme; P9WQA3; purified M. tuberculosis FBA, fluorescence read-out; inhibition, % at 1 µM; 2.3% of 360,000 active; in the data active = inhibition above about 27%;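 also: 0% = vehicle and 100% = reference inhibitor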
Target sequence (P9WQA3 whole entry, looked up): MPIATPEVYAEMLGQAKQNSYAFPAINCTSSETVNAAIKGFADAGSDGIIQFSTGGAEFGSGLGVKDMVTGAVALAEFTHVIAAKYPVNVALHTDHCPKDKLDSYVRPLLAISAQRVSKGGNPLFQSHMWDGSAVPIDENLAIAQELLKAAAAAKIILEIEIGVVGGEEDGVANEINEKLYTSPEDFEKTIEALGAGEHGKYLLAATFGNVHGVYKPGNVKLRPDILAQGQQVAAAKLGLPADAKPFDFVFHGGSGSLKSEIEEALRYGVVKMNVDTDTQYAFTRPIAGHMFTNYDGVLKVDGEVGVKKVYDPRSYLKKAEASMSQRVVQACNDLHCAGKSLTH
PrP UTR inh: suppresses PrP 5' UTR mRNA reporter expression. cell-based PrP 5' UTR mRNA reporter, plate reader. inhibition, % (test concentration not listed). 0.35% of 340,000 active. AID 488862; in the data active = inhibition above about 52%; also: 0 = median of the neutral control wells
* hit, by the source's call; / = no result given; + = active, no number.

SMILES	Yp Topo-I inh	PrPC surface inh	GDH-TPI inh	Mtb hypoxia rep	Mtb FBA inh	PrP UTR inh
CCN1CCN(c2ncnc3c2sc(=S)n3-c2ccccc2)CC1	5.4	-2.1	38.6*	/	2.1	-4.0
COc1cc(/C=C/C(=O)NC(=O)c2ccccc2O)ccc1O	-11.9	-19.1	40.1*	12.0	-3.9	-52.0
O=C(Cc1ccccc1Cl)NN=Cc1cccnc1	/	/	/	-1.5	/	/
COc1ccc(C(=O)N[C@H](C(=O)Nc2nc3c(s2)CCCC3)C(C)C)cc1	0.1	16.9	-2.2	-18.8	+	-59.5
CN1CCc2c(sc3c2C(=O)NC(/C=C/c2ccco2)N3)C1 (stereo not drawn)	-0.5	-2.8	36.7*	8.1	-0.2	-14.5
COc1ccc(NC(=O)c2cc([N+](=O)[O-])ccc2O)cc1	9.3	-7.6	13.6	23.8	-5.2	86.8*
O=C(NC(=S)NC1CCN(Cc2ccccc2)CC1)c1ccc(F)cc1	10.1	-9.5	2.1	7.1	+	-27.3
O=S(=O)(Nc1nc2ccccc2nc1NCC1CCCO1)c1ccccc1 (stereo not drawn)	9.4	4.5	40.5*	10.4	7.4	-27.8
CCCC1CC(C(=O)NC(C(C)Cl)C2OC(SC)C(O)C(O)C2O)N(C)C1 (stereo not drawn)	5.4	-2.6	-2.6	44.1*	2.3	-18.4
Cc1ccc(Cn2cc(C=CC(=O)O)c(-c3ccccc3)n2)cc1	/	/	/	-2.9	/	/
CN(C)C=Nc1c(C#N)cnn1C	/	/	/	6.6	/	/
CCOC(=O)c1cnn2c(C)cc(-c3ccc(F)cc3)nc12	-1.2	-6.2	13.4	/	60.4*	-73.7
O=C1NC(=O)/C(=C/c2ccccc2OCc2ccccc2)S1	15.1	-0.7	31.7*	11.4	-1.2	-15.8
COc1ccc(-c2csc(NC(=O)c3cc(C)on3)c2C#N)cc1OC	-3.4	-4.7	38.1*	-7.2	6.2	-14.6
Cc1c(C)c2ccc(OS(C)(=O)=O)cc2oc1=O	15.4	6.3	-4.9	6.2	20.2	-28.2
COc1ccc2cc(C(=O)C3CCCN(C(=O)c4cncs4)C3)ccc2c1 (stereo not drawn)	26.0	-1.8	8.4	0.2	152.5*	-8.7
C=C1CCC2C(C)(C)C(O)CC[C@@]2(C)C1COc1cc(=O)oc2ccccc12 (stereo partly drawn)	/	/	/	0.5	/	/
COc1ccc(-c2cc(C(F)(F)F)n3nc(N)nc3n2)cc1	0.5	/	19.7	-8.9	+	-7.2
CCCC=C(CCC)C(NC(=O)c1ccc(C(F)(F)F)cc1)c1ccccc1 (stereo not drawn)	/	/	/	1.9	/	/
N#C/C(=C\c1ccco1)C(=O)Nc1cccc2ncccc12	3.4	-3.9	33.0*	8.2	2.8	-10.4
C[N+]1=C(/C=C/Nc2ccccc2Cl)C(C)(C)c2ccccc21	-6.8	9.0	35.9*	-2.6	-0.4	-2.0
CCN1C(=NCCOC)NC(c2cccs2)C(C(=O)OC)=C1C (stereo not drawn)	/	/	/	21.2	/	/
CCc1n[nH]c(=S)n1N=Cc1ccc2c(c1)OCO2	/	/	/	3.9	/	/
Cc1c(C2(O)CCCCC2)[nH]c2ncccc12	-2.2	-0.1	6.2	6.7	0.7	-16.0
Cc1cccc(NC=Cc2onc(C)c2[N+](=O)[O-])c1	/	/	/	20.6	/	/
SMILES	Yp Topo-I inh	PrPC surface inh	GDH-TPI inh	Mtb hypoxia rep	Mtb FBA inh	PrP UTR inh
COc1ccc(CCNC(=O)/C=C/c2ccc(S(=O)(=O)N3CCOCC3)cc2)cc1	6.9	5.4	-1.5	4.1	6.0	-1.1
CCOc1cccc(/C=N/NC(=O)c2cccnc2)c1O	7.2	2.8	30.8*	/	-3.6	11.9
CCC(C)Sc1ccc(C2N[C@@](C)(C(=O)OC)C3C(=O)N(CC)C(=O)C23)cc1OC (stereo partly drawn)	/	/	/	-5.2	/	/
CN(Cc1ccccc1)c1ccc(S(=O)(=O)N2CCC(C(=O)O)CC2)cc1[N+](=O)[O-]	5.2	4.8	0.6	-4.4	+	-4.5
CC(C)OC(=O)C1C2C=CC3(CN(Cc4cccs4)C(=O)C13)O2 (stereo not drawn)	1.4	-1.6	-4.3	6.6	122.7*	-23.7
COc1ccc(O)c(C=NN2CCOCC2)c1	/	/	/	17.4	/	/
CNCC1Oc2c(NS(C)(=O)=O)cccc2C(=O)N(C(C)CO)CC1C (stereo not drawn)	/	/	/	-5.4	/	/
CC(C)CC(NC(=O)Nc1cccc(Cl)c1)C(=O)O (stereo not drawn)	/	/	/	-2.1	/	/
CCOc1ccc(NC(=O)C2CCN(S(=O)(=O)c3ccc4c(c3)C(C)(C)C(=O)N4C)CC2)cc1	-2.9	-9.9	-4.3	-2.9	0.1	-27.2
CCOc1cc(C(=S)N2CCOCC2)ccc1OC(=O)/C=C/c1ccc(OC)c(OC)c1	-6.1	-1.3	37.5*	1.6	0.9	-13.9
CN(C)c1ccc(/C=N/NC(=O)C(=O)N2CCCCCC2)cc1	-3.2	-0.9	35.5*	/	3.7	-8.7
Cc1n[nH]c(C)c1CCC(=O)NN=C/C=C/c1ccccc1	/	/	/	-9.6	/	/
CCN(CC)c1ccc(/C=N/NC(=O)OC)c(O)c1	-9.9	-8.5	43.4*	/	4.0	-19.0

Screening results: PubChem, several laboratories
